Results filed as inconclusive are left out. Activity calls are given as the source filed them. Unless noted, calls come from the whole dose curve; as a rule, active = well fitted curve in the direction sought with a large enough effect; inconclusive = small, poorly fitted or top-dose-only effect, or another doubt; inactive = no such curve, though single readings can be large; an effect the other way counts as inactive or inconclusive.
Key:
[1] = qHTS for differential inhibitors of proliferation of Plasmodium falciparum line HB3 (AID 1886); settings: Potency: Plasmodium falciparum HB3 proliferation inhibition;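 note: parasites grown with compound for 72 h before SYBR Green readout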; note: potency is the fitted concentration of half-maximal effect
[2] = molecular target: ATP-dependent DNA helicase Q1 (Homo sapiens) (UniProt P46063); experiment: qHTS Validation Assay for Inhibitors of RecQ-Like Dna Helicase 1 (RECQ1) (AID 2353)
ATP-dependent DNA helicase Q1 (Homo sapiens), sequence (P46063 whole entry, looked up): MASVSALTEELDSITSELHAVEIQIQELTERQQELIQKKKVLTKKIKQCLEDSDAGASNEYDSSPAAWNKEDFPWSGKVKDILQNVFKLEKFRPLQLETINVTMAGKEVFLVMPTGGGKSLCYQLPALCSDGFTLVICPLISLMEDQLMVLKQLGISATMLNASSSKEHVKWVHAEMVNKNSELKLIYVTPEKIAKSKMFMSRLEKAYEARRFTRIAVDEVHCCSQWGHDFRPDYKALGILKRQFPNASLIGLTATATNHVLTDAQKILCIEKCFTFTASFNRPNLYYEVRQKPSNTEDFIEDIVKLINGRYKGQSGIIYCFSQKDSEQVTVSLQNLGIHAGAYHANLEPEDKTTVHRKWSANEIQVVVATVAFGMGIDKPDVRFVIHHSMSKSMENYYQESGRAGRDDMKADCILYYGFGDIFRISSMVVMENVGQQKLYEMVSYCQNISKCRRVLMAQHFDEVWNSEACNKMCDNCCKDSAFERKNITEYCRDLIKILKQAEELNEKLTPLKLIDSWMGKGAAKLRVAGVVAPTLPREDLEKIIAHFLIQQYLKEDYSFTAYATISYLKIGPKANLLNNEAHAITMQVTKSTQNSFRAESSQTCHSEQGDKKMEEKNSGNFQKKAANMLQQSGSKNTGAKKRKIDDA
Method in brief: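 50 nM RECQ1T1 preincubated 15 min with compound in Tris pH 8.0 buffer with MgCl2, DTT, Tween-20 and 2.5 ug/ml poly(dI-dC); started with 200 nM TAMRA/BHQ-2 forked duplex and 2 mM ATP. Unwinding read as fluorescence (525/598 nm), two reads 2 h apart.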

[3] = High Content Imaging Cell-Based qHTS for Inhibitors of the mTORC1 Signaling Pathway in MEF Cells (AID 2667); note: potency is the fitted concentration of half-maximal effect
Method in brief: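 Immunofluorescence for rpS6 phosphorylation in MEFs of Tsc2-/-, p53-/- background rescued with WT Tsc2. Compound exposure lasted 24 hrs. Inhibition was scored against rapamycin-treated control wells.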

[4] = Cytometry Cell-Based qHTS for Inhibitors of the mTORC1 Signaling Pathway in MEF cells (AID 2668); note: potency is the fitted concentration of half-maximal effect
Method in brief: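 Read-out: phospho-rpS6 Ser235/236 immunofluorescence normalized to propidium iodide intensity, scored as % active cells against a rapamycin (7.5 nM) threshold. Cells: Tsc2-/-, p53-/- MEFs stably expressing WT Tsc2, compound-treated 24 hrs at 37 degree Celsius.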

[5] = Validation screen for inhibitors of Lassa infection (AID 463096; calls by dose curve; note: potency is the fitted concentration of half-maximal effect)
[6] = molecular target: Ubiquitin carboxyl-terminal hydrolase 2 (Homo sapiens) (UniProt O75604); experiment: qHTS Validation Assay for Inhibitors of Ubiquitin-specific Protease USP2a Using CHOP2 as the Reporter (AID 463106)
Ubiquitin carboxyl-terminal hydrolase 2 (Homo sapiens), sequence (O75604 whole entry, looked up): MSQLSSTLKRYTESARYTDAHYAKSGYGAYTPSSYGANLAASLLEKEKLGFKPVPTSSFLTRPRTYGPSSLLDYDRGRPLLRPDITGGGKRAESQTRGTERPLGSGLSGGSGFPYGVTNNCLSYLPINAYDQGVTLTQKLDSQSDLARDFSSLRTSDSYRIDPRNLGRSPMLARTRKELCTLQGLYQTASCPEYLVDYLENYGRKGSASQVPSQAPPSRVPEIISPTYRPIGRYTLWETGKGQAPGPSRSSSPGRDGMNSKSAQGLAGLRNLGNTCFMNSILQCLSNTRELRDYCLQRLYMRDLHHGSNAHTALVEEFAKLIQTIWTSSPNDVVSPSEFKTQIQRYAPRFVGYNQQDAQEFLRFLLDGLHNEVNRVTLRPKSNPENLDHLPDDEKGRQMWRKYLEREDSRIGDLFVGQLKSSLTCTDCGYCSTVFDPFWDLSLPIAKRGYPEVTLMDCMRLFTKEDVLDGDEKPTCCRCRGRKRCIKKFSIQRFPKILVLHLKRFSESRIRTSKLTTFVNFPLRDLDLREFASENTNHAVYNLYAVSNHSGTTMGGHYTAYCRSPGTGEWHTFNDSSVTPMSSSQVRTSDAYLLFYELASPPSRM
Method in brief: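 10nM USP2 core + cpd, 30min RT; add 25nM Ub-CHOP2/25nM substrate; 60min RT; FI 485/531nm. Buffer Tris pH 8.0, CaCl2, BME, CHAPS. Norm. to NEM = 100% inhibition; time-zero read flags fluorescent artifacts.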

[7] = molecular target: Tumor susceptibility gene 101 protein (Homo sapiens) (UniProt Q99816); experiment: qHTS Validation Assay for Iinhibitors of HIV-1 Budding by Blocking the Interaction of PTAP/TSG101 (AID 485342; calls by dose curve)
Tumor susceptibility gene 101 protein (Homo sapiens), sequence (Q99816 whole entry, looked up, the tested form may be a part): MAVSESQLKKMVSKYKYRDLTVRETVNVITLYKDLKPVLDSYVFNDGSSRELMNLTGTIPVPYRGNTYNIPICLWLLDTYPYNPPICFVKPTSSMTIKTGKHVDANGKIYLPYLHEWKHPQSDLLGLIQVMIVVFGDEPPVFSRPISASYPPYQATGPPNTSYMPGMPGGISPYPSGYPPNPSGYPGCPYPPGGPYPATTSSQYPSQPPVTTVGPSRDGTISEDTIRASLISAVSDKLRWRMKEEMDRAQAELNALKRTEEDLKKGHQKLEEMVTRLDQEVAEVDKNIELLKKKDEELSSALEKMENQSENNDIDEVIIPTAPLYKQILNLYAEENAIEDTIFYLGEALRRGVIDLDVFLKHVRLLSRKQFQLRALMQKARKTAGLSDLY
Method in brief: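 FP read-out: FITC-PTAP peptide, 50 nM final, binding Tsg101 binding domain, 10 uM final; 20 min r.t.; 10 mM HEPES pH 7.5, 0.15 M NaCl, 0.01% Tween 20, 3 mM EDTA, 0.1 mM TCEP.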

[8] = Cytometric Cell-Based qHTS for Inhibitors of the mTORC1 Signaling Pathway in MEF (Tsc2-/-, p53-/-) Cells (AID 2660); note: potency is the fitted concentration of half-maximal effect
Method in brief: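 Percent of cells positive for normalized phospho-S6 staining is reported, with the cutoff set from rapamycin (7.5 nM) versus DMSO wells. Tsc2-/-, p53-/- MEFs received compound for 24 hrs.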

[9] = High Content Imaging Cell-Based qHTS for Inhibitors of the mTORC1 Signaling Pathway in MEF (Tsc2-/-, p53-/-) Cells (AID 2666);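 note: percent of cells scored positive for phospho-rpS6 Ser235/236 immunostaining by imaging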; note: potency is the fitted concentration of half-maximal effect
Method in brief: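 Cells were plated, dosed with compound after 24 hrs, and incubated another 24 hrs at 37 degree Celsius. Fixed cells were immunostained for phospho-rpS6 Ser235/236 and counterstained, and the normalized signal was scored as % active cells against rapamycin and DMSO controls.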

[10] = molecular target: DNA polymerase III PolC-type (Bacillus subtilis (strain 168)) (UniProt P13267); experiment: qHTS Validation Assay for the Inhibitors of DNA Replication in Gram-Positive Bacteria (AID 485295);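 note: reconstituted holoenzyme with PolC plus beta clamp SSB and primase; PicoGreen fluorescence of double-stranded DNA made on primed circular M13 template; series mostly up to about 57 µM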
DNA polymerase III PolC-type (Bacillus subtilis (strain 168)), sequence (P13267 whole entry, looked up): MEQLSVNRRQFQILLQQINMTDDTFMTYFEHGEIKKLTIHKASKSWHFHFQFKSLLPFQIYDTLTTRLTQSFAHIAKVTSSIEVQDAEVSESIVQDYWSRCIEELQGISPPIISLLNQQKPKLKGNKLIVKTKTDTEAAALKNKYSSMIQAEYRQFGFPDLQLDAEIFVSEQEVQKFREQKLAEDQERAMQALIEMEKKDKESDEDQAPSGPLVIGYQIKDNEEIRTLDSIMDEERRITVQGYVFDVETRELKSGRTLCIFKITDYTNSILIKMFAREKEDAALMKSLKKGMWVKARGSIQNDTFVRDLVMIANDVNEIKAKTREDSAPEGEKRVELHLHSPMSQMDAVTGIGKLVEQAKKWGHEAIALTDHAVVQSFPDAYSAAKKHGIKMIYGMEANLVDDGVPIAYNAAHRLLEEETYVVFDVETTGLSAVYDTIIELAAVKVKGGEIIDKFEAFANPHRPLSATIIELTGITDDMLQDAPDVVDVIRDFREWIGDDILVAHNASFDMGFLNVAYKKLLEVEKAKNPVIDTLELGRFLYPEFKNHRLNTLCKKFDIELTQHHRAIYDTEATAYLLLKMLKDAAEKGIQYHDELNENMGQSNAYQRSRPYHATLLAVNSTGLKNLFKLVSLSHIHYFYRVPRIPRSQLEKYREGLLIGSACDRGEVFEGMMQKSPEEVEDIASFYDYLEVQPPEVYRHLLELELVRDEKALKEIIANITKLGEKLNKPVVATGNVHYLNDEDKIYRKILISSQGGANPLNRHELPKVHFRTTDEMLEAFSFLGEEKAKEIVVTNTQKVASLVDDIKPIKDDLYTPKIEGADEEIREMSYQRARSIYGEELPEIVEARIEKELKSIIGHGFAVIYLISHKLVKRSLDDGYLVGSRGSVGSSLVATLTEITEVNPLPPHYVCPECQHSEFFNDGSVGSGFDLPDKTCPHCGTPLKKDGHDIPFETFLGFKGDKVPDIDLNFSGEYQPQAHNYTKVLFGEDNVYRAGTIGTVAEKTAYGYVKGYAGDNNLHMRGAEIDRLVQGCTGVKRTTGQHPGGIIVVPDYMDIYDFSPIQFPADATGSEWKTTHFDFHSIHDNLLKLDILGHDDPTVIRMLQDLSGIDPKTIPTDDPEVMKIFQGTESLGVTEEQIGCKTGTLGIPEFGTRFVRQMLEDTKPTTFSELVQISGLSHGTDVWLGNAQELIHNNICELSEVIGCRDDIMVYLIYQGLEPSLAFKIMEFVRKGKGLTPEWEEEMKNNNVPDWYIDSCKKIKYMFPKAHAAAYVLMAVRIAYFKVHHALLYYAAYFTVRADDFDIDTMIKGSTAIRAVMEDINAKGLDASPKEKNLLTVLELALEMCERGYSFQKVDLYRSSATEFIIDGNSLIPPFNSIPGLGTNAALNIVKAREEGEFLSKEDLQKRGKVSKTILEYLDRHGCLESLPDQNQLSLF
Method in brief: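 PicoGreen fluorescence (ex 480–485/em 535–540 nm) reports dsDNA synthesized on ssM13Gori template with dNTPs/NTPs. Enzyme: holoenzyme rebuilt from purified PolC, beta subunit, SSB and primase. Compound preincubated before substrate addition; RT throughout.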

[11] = molecular target: Beta-2 adrenergic receptor (Homo sapiens) (UniProt P07550); experiment: qHTS validation assay of beta-arrestin-biased ligands of beta2-adrenergic receptor (AID 485366)
Beta-2 adrenergic receptor (Homo sapiens), sequence (P07550 whole entry, looked up): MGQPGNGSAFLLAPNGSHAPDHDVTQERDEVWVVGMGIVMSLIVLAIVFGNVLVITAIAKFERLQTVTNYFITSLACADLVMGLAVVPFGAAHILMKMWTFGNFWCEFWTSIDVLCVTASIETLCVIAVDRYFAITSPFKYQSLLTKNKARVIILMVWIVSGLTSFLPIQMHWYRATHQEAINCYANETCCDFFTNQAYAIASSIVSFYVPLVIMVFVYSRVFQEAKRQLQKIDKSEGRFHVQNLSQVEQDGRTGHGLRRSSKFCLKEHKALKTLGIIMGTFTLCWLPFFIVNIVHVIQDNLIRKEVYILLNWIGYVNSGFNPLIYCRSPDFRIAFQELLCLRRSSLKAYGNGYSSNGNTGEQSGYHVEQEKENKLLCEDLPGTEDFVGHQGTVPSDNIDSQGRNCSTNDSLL
Method in brief: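 Luminescence from a tTA-responsive luciferase, induced when recombinant beta-arrestin is recruited to recombinant beta2-AR, served as the agonism signal. Cells were exposed to compound for 18 hr at 37 degrees C; titrations spanned up to 46 microM.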

[12] = qHTS Assay for Modulators of Human Peripheral Myelin Protein 22 (PMP22) Expression/Activity (AID 1967; active = well fitted curve in the direction sought with a large enough effect in the signal ratio; the % refers to the signal ratio)
Method in brief: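 Mouse MSC80 Schwann line, Pmp22 promoter–CBG68 reporter, EF-alpha–CBR internal control. 24h compound exposure, 37 °C/5% CO2, DMEM + 10% FBS. Readout: corrected green/red luminescence ratio, normalized to untreated cells; concentration-response curves fitted and classified.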

[13] = molecular target: Ferritin light chain (Equus caballus) (UniProt P02791); experiment: qHTS Validation Assay for Identification of Novel General Anesthetics (AID 2323); note: series mostly up to about 77 µM
Ferritin light chain (Equus caballus), sequence (P02791 2-175 limits assumed): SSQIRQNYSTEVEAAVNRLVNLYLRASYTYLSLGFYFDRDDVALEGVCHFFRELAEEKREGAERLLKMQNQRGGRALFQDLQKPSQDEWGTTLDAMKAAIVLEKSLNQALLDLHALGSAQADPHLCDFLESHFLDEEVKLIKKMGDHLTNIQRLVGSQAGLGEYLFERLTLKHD
Method in brief: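 10 uM horse-spleen apoferritin + 1-AMA (50% saturated, PBS); cpd pin-transferred, 10 min RT. Ex 380/Em 535 nm endpoint. Activity normalized between free 1-AMA and 1-AMA/apoferritin; 4-parameter Hill fit of concentration-response.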

[14] = Validation screen for small molecules that induce DNA re-replication in MCF 10A normal breast cells (AID 463097); note: nearly all actives have a fitted effect of over 60% in size; note: potency is the fitted concentration of half-maximal effect
Method in brief: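 250 MCF 10A cells/well; compound pin-transferred; 48 hr, 37 C, 5% CO2; Hoechst 40 min; imaged 405/500-530 nm. Hits = more high-intensity nuclei.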

[15] = qHTS Validation Assay to Find Inhibitors of Chronic Active B-Cell Receptor Signaling (AID 485345; active = well fitted curve in the direction sought with a large enough effect in the main read-out, with a control signal flat, not every such curve was filed as active)
Method in brief: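 Read-out: ratio of filter-corrected green (IkappaBalpha fusion) to red (native) luciferase signal in doxycycline-induced TMD8 cells after 4 h at 37C. Titration spanned 46 uM–3 nM; Data were normalised to basal cells and 10 uM MG-132 wells.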

[16] = molecular target: RecQ-like DNA helicase BLM (Homo sapiens) (UniProt P54132); experiment: qHTS Validation Assay for Inhibitors of Bloom's syndrome helicase (BLM) (AID 2364)
Method in brief: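 Forked 20-bp duplex substrate (200 nM, TAMRA/BHQ-2) plus 2 mM ATP added after 15 min compound preincubation with 50 nM enzyme, pH 8.0, poly(dI-dC) 2.5 ug/ml. Strand separation followed by fluorescence (525/598 nm) over 2 h, normalized to enzyme-free and DMSO controls.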

[17] = molecular target: ATP-dependent 6-phosphofructokinase (Trypanosoma brucei brucei) (UniProt O15648); experiment: qHTS Validation Assay to Find Inhibitors of T. brucei phosphofructokinase (AID 485368); note: potency is the fitted concentration of half-maximal effect
ATP-dependent 6-phosphofructokinase (Trypanosoma brucei brucei), sequence (O15648 whole entry, looked up): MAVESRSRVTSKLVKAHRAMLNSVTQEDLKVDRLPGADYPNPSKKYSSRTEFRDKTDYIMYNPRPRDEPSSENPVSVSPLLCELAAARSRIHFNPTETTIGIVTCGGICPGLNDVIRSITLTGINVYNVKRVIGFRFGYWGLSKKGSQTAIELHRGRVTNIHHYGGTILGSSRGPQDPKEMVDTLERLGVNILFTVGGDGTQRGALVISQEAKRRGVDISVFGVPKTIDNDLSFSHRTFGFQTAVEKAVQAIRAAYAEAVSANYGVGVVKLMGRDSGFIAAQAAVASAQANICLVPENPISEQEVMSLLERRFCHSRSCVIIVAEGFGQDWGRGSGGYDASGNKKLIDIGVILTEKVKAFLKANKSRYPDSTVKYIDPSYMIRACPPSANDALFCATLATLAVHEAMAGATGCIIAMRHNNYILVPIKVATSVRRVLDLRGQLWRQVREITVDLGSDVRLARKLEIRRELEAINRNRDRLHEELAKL
Method in brief: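 Activity was normalized between 1x (1.25 nM) PFK wells as no inhibition and enzyme-free wells as full inhibition, from luminescence after ADP-Glo detection of ADP made from 0.5 mM F6P and 0.1 mM ATP over 45 min.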

[18] = qHTS Assay for Identification of Small Molecule Inducers of Hypoxia Response (AID 2120; active = well fitted curve in the direction sought with a large enough effect in the signal ratio, with a control signal flat, not every such curve was filed as active; the % refers to the signal ratio)
Method in brief: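 Induction of beta-lactamase reporter activity was measured in CellSensor HRE-bla ME-180 cells after 17 h compound treatment at 37 degrees C, using CCF4 substrate and the 460nm/530nm emission ratio to derive AC50 values.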

Measured: Potency

NC(N)=Nc1ccc2[nH]c3c(c2c1)C[C@@]1(O)[C@H]2Cc4ccc(O)c5c4[C@@]1(CCN2CC1CC1)[C@H]3O5
active: [5] 0.891 µM
inactive: [1] | [2] | [3] | [4] | [6] | [7]

CC(C)(C)c1cc(C=C(C#N)C#N)cc(C(C)(C)C)c1O
active: [1] 1 µM | [4] 4.14 µM | [5] 2.51 µM
inactive: [2] | [8] | [9] | [6] | [10] | [7] | [11]

O=C1CC[C@@]2(O)C3Cc4ccc(O)c5c4C2(CCN3CC2CC2)[C@H]1O5 (some centres not stated)
not listed: [1] | [6] | [16] | [17] | [18]
inactive: all other assays above

COc1ccc2c(c1)/C(=C/c1cnc[nH]1)C(=O)N2
inactive: [2] | [16] | [5] | [6] | [10] | [7] | [11] | [17]
active: [1] 12.6 µM | [8] 10.4 µM | [4] 6.56 µM

ClCC1CO1 (configuration not stated)
inactive: [18]

CCCCCCCCCCCCCC(=O)O[C@@H]1[C@@H](C)[C@@]2(O)[C@@H](C=C(CO)C[C@@]3(O)C(=O)C(C)=C[C@@H]23)C2C(C)(C)[C@@]21OC(C)=O (some centres not stated)
active: [1] 12.6 µM
inactive: [2] | [6] | [10] | [7] | [11]

CCOC(=O)c1ccccc1C(=O)OCC
inactive: [18]

C[N+](C)(C)CC#CCOC(=O)Nc1cccc(Cl)c1
not listed: [1] | [3] | [14] | [16] | [18]
inactive: all other assays above

CC(C)CCON=O
inactive: [18]

CCCCCl
inactive: [18]

CC(C)NP(=O)(NC(C)C)OP(=O)(NC(C)C)NC(C)C
not listed: [1] | [3] | [16] | [17] | [18]
inactive: all other assays above

O=C1CCO1
inactive: [18]

N#CC(C#N)=Cc1cc(O)c(O)c(O)c1
active: [1] 11.2 µM
inactive: [13] | [2] | [5] | [14]

[O]=[Cd]
inactive: [18]

COc1ccc2[nH]c3c(c2c1)CCNC3
not listed: [2] | [12] | [16] | [18]
inactive: all other assays above

O=CC=O
inactive: [18]

CC1OC1P(=O)(O)O (configuration not stated)
inactive: [1] | [13] | [2] | [14]

CCCCCCCCOC(=O)c1ccccc1C(=O)OCCCCCCCC
inactive: [18]

C[N+]1(C)C2CCC1CC(OC(=O)c1c[nH]c3ccccc13)C2 (configuration not stated)
active: [1] 14.1 µM | [14] 14.1 µM
not listed: [3] | [5] | [12] | [13] | [16] | [18]
inactive: all other assays above

CCCCCCC(C)(C)c1ccc([C@@H]2C[C@H](O)CC[C@H]2CCCO)c(O)c1
inactive: [2] | [3] | [6] | [7] | [15] | [11] | [17]
active: [1] 2.82 µM

Clc1ccccc1Cl
inactive: [18]

C=CCN1C[C@@H](C)N([C@H](c2ccc(C(=O)N(CC)CC)cc2)c2cccc(OC)c2)C[C@@H]1C
active: [1] 4.47 µM
not listed: [12] | [13] | [16] | [17] | [18]
inactive: all other assays above

CNC(=O)OCC[N+](C)(C)C
inactive: [1] | [13] | [2] | [5]

Ic1ccccc1CNC1C2CCN(CC2)C1C(c1ccccc1)c1ccccc1 (configuration not stated)
active: [1] 11.2 µM | [9] 16.5 µM | [3] 6.56 µM | [4] 6.56 µM | [14] 17.8 µM
inactive: [2] | [16] | [6] | [10] | [7] | [11] | [17]

NC(=O)CI
active: [17] 19 µM
not listed: [12] | [13] | [14] | [16] | [18]
inactive: all other assays above
